Most compounds without a hit are left out; they make up all but 1.4% or so of the library.
V-ATPase pHluor: yeast V-ATPase proton transport regulation by pHLuorin; response, % at 10 µM; S. cerevisiae, pHLuorin cytosolic pH fluorescence; 350,000 compounds, 0.37% hits; in the data active = response mostly above about 7.3%, no sharp cut-off; inactive = mostly below about 5.4%; also: actives read high
MIN6 prolif: MIN6 beta-cell proliferation induction. 330,000 compounds, 0.29% hits. MIN6 cells proliferation, ATPlite luminescence, 48 h; cells starved in 0.2% serum; 100% = growth in 10% serum. proliferation, % at 10 µM. AID 2380;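 active = compounds whose signal lies at least 3.5 SD above the mean of all wells on their plate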
HSV augment: HSV replication enhancement; maximum fold increase; HSV replication augmentation in cells, fold increase; AID 1956; 220,000 compounds, 0.005% hits; in the data active = maximum fold increase above about 1.5; inconclusive = no clear call, values can overlap the other calls; tested in PC3 cells
H9c2 protect: myocardial damage modulation in H9c2 cells | protection from H2O2 cell death, % at 20 µM | H9c2 cardiomyocytes, H2O2 injury protection, ATPLite, 2 h | 360,000 compounds, 0.63% hits | AID 588492;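 active = compounds giving at least 50% protection of heart cells from peroxide-induced death in the single-dose screen, raw or plate-pattern-corrected value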
CR mimetic SO: caloric restriction mimetics inhibiting age-related superoxide in yeast. S. cerevisiae aged cells, superoxide DHE fluorescence; stronger effect = lower value. superoxide response (% of plate mean), % at 10 µM. 330,000 compounds, 0.18% hits. AID 2690;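 active = superoxide response under a set limit, about three screen SD below normal, cut at about 65% in these data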;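 also: yeast aged for seven days with compound at 30 °C before DHE staining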
pCIP destab: lowers stability of the mouse p/CIP coactivator protein; decrease of EGFP signal, % at 10 µM; F442A p/CIP-EGFP cells, EGFP fluorescence, 16 h; 290,000 compounds, 0.01% hits; AID 1984;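 active = EGFP signal decrease of at least 30% at 10 µM or well 3 SD below plate mean, unless failing retest; inactive = the rest, including hits failing retest or dose response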
Target sequence (Q05BA5 1-1403): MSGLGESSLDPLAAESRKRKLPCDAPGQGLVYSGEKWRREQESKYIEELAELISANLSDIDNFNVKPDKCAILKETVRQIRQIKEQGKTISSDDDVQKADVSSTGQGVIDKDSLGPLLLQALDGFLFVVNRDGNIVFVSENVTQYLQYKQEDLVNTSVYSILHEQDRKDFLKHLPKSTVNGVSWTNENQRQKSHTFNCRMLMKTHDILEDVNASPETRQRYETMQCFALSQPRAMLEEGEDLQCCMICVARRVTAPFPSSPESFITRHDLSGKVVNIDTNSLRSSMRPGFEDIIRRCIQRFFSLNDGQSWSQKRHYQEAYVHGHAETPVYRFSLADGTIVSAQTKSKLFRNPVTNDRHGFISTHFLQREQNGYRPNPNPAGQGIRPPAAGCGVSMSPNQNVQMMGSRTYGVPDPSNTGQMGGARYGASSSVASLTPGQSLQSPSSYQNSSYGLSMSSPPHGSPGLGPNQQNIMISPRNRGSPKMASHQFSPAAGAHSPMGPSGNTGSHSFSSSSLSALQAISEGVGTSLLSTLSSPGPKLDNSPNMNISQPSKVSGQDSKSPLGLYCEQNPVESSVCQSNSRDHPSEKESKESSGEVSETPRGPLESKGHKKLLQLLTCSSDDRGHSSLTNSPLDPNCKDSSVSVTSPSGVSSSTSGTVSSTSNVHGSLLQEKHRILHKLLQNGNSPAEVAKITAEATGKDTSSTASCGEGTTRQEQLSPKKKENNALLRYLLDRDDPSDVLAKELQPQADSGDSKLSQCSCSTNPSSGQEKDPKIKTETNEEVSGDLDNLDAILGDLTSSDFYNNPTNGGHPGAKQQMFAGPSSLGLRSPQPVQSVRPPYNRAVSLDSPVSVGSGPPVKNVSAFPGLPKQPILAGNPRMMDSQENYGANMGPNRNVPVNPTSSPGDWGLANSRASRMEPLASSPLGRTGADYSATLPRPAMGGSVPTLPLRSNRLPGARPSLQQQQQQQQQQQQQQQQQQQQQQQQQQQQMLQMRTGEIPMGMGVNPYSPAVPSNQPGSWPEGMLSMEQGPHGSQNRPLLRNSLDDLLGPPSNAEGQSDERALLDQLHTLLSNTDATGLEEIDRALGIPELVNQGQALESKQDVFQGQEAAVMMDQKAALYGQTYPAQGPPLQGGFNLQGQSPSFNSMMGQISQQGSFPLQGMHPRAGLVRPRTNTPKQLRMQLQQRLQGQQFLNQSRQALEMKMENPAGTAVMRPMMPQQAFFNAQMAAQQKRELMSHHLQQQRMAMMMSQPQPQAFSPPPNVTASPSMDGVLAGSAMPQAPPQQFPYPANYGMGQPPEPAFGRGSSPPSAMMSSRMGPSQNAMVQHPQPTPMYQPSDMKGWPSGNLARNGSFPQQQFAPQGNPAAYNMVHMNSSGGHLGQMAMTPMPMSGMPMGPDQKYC
V-ATPase pH SP: yeast V-ATPase proton transport regulation; shares compounds with V-ATPase pHluor; S. cerevisiae pHLuorin cytosolic pH; response, % at 10 µM; 980 compounds, 2% hits; AID 602197; in the data active = response above about 24%
Of the large screens only hits and unclear results are named; the others gave an inactive call (follow-up assays come after a bar, where shown).

CN(Cc1nc(C(c2ccccc2)c2ccccc2)no1)CC1COCCO1 (configuration not stated)	V-ATPase pHluor 11 | V-ATPase pH SP inactive
O=C(O)c1ccccc1C=NNc1ccccn1	none (no result: MIN6 prolif, HSV augment, CR mimetic SO, pCIP destab)
O=[N+]([O-])c1cc([N+](=O)[O-])c(N2CCCCCC2)cc1NCCO	V-ATPase pHluor 8.3 | V-ATPase pH SP inactive
Cc1ccc(C(=O)OCC(=O)NCc2cccs2)cc1	V-ATPase pHluor 9.9 | V-ATPase pH SP inactive
CCOC(=O)Cc1c(C)nc2cc(-c3ccc(Cl)cc3)[nH]n2c1=O	none
OCCC1CN(Cc2ccccc2OC2CCCC2)CCN1Cc1ccsc1 (configuration not stated)	V-ATPase pHluor 8.4 | V-ATPase pH SP inactive
Nc1ccc(S(=O)(=O)NN=Cc2ccccc2[N+](=O)[O-])cc1	none (no result: MIN6 prolif, HSV augment, CR mimetic SO, pCIP destab)
CC(C)C[C@H](NC(=O)c1nc[nH]c1C(=O)NCC(=O)OCc1ccccc1)C(=O)OCc1ccccc1	none (no result: HSV augment)
CC[C@H](C)C(C(=O)N1CCN(C(=O)OC(C)(C)C)CC1)n1cc(C(CO)NC(=O)OC(C)(C)C)nn1 (some centres not stated)	none
Cc1nc(C(=O)Nc2ccc(Cl)cc2)sc1C1(C)CC(c2cccc([N+](=O)[O-])c2)=NO1 (configuration not stated)	V-ATPase pHluor 10.0 (no result: pCIP destab) | V-ATPase pH SP inactive
O=C(O)CSc1nnc(-c2ccc3c(c2)OCO3)o1	none
CC(C)NC(=O)COc1ccccc1C#N	V-ATPase pHluor 13.9 | V-ATPase pH SP inactive
COc1ccc(CC(=O)N2CC(=O)N(CCc3ccccc3)C(=O)C2)cc1	V-ATPase pHluor 8.7 | V-ATPase pH SP inactive
COc1cc2c(cc1OC)CN(CCC(C)c1ccc(Cl)cc1)CC2 (configuration not stated)	V-ATPase pHluor 13.5 (no result: HSV augment, pCIP destab) | V-ATPase pH SP inactive
O=C(Nc1cccc2c1[nH]c(=O)c1ccccc12)C(F)(F)F	none (no result: MIN6 prolif, HSV augment, CR mimetic SO, pCIP destab)
CC1(C)N=C(/C=N/O)CN1O	none
CC(=O)c1nn(-c2cccc(C)c2)cc1C(=O)c1cccc(Br)c1	V-ATPase pHluor 5.5 (no result: HSV augment, pCIP destab) | V-ATPase pH SP inactive
COc1ccc(CC(=O)N2CCc3cc(OC)c(OC)cc3C2C)c(OC)c1 (configuration not stated)	none (no result: HSV augment)
COc1ccccc1C(=O)NC(CCSC)C(=O)NNC(=O)c1ccc(F)cc1 (configuration not stated)	none (no result: HSV augment)
O=C(N[C@@H](Cc1ccccc1)C(=O)NCCc1c[nH]c2ccccc12)c1ccco1	V-ATPase pHluor 12.9 (no result: HSV augment) | V-ATPase pH SP inactive
C=CCn1c(SCC(=O)Nc2c(C)n(C)n(-c3ccccc3)c2=O)nc2scc(-c3ccccc3)c2c1=O	V-ATPase pHluor 13.1 | V-ATPase pH SP inactive
O=C(NCC1CCCO1)c1cc([N+](=O)[O-])ccc1Cl (configuration not stated)	none
CN(Cc1ccccc1)C(=O)c1nc2ccccn2c1CNCCn1cccn1	none
Cc1nc2ccccc2c(=O)n1/N=C/c1ccc(N(C)C)cc1	none
CCOC(=O)C1(C(=O)OCC)NC(=O)CC1CC (configuration not stated)	V-ATPase pHluor 12 (no result: MIN6 prolif, HSV augment, CR mimetic SO, pCIP destab) | V-ATPase pH SP inactive
COc1ccc(CCNC(=O)CSc2nnc(-c3ccccc3)o2)cc1OC	V-ATPase pHluor 10.9 | V-ATPase pH SP inactive
COc1ccccc1N1CCN(C2=NS(=O)(=O)c3ccccc32)CC1	none
N#C/C(=C(/O)COc1ccc(Br)cc1)c1nnc2n1CCCCC2	V-ATPase pHluor 7.5 | V-ATPase pH SP inactive
O=C(NCCC1=CCCCC1)c1cc2ccccc2oc1=O	V-ATPase pHluor 10.4 | V-ATPase pH SP inactive
C=CCOn1c(=O)c(-c2ccc(OCC)cc2)[n+]([O-])c2ccccc21	none (no result: HSV augment)
COc1ccc(NC(=S)N2CCNC(=O)C2CC(=O)Nc2ccc(C)cc2)cc1 (configuration not stated)	none
O=C(CSc1nnc(-c2ccccc2)o1)N1CCCCC1	none (no result: HSV augment) | V-ATPase pH SP inactive
CC(=O)N1C(=O)CC(C)N(C(C)=O)c2ccc([N+](=O)[O-])cc21 (configuration not stated)	none
O=C(c1ccccc1)N1CCN(c2nc3ccc([N+](=O)[O-])cc3s2)CC1	V-ATPase pHluor 16 | V-ATPase pH SP inactive
CCc1ccc(Cn2nnc(C(=O)Nc3ccc(OC)cc3OC)c2N)cc1	V-ATPase pHluor 12 | V-ATPase pH SP inactive
CC1CCCCN1c1nnc(NC(=O)c2cc(-c3ccc(Br)cc3)on2)s1 (configuration not stated)	none
Cc1ccc2[nH]c(=O)c(CN(CCCN3CCOCC3)C(=O)Nc3cccc(Cl)c3)cc2c1	none
Cc1oc2cc(O)ccc2c(=O)c1Oc1ccccc1	none
N#Cc1ccc(CN2CCN(C(=O)CCNS(=O)(=O)c3ccc(F)c(Cl)c3)CC2)cc1	none (no result: HSV augment, pCIP destab)
O=C(O)CSc1nnc(-c2ccccc2)o1	none | V-ATPase pH SP inactive
CCc1sc(C(=O)NCc2ccco2)cc1C	V-ATPase pHluor 12.2 (no result: HSV augment) | V-ATPase pH SP inactive
Cc1cc(OCCN2CCN(S(=O)(=O)c3ccccc3F)CC2)ccc1C(C)C	none (no result: HSV augment, pCIP destab)
CC1CCCCN1S(=O)(=O)c1coc(C(N)=O)c1 (configuration not stated)	V-ATPase pHluor 7.0 | V-ATPase pH SP inactive
OC(Cc1ccccc1Br)c1ncc(-c2ccc(Cl)cc2)[nH]1 (configuration not stated)	none (no result: V-ATPase pHluor, MIN6 prolif, HSV augment, CR mimetic SO, pCIP destab)
C/C(=N\NC(=O)Cc1ccc(Cl)cc1)c1cccc(NC(=O)c2cccnc2)c1	none (no result: HSV augment)
O=C(NCCC1=CCCCC1)C1CCCN(S(=O)(=O)c2cccc3cccnc23)C1 (configuration not stated)	V-ATPase pHluor 7.3 | V-ATPase pH SP inactive
Cc1occc1C(=O)N/N=C/c1sc(N2CCOCC2)nc1-c1ccccc1	V-ATPase pHluor 10 | V-ATPase pH SP inactive
COc1cc(OC)c(OC)cc1/C=N/n1c(C)nc2ccccc2c1=O	V-ATPase pHluor 14 (no result: HSV augment) | V-ATPase pH SP inactive
CN(C)S(=O)(=O)c1cccc(N=C2NN=C(c3ccccc3)CS2)c1	none (no result: V-ATPase pHluor, MIN6 prolif, H9c2 protect)
COC(=O)c1ccc(Cn2nc(-c3cc(C)ccc3C)ccc2=O)cc1	none (no result: HSV augment)
CN(C)S(=O)(=O)c1ccc(C(=O)NCC(=O)Nc2ccc(F)c(F)c2)cc1	V-ATPase pHluor 7.0 (no result: HSV augment) | V-ATPase pH SP inactive
O=C(NC(NC(=S)Nc1cccc(Cl)c1)C(Cl)(Cl)Cl)OCc1ccccc1 (configuration not stated)	none
COc1ccc(OC)c(NC(=O)c2ccc(OC3CSC3)cc2)c1	V-ATPase pHluor 13 | V-ATPase pH SP inactive
CCOC(=O)C1CCN(S(=O)(=O)c2ccc(OC)c(Cl)c2)CC1	none
O=C(N/N=C/c1ccc(O)cc1O)c1ccncc1	V-ATPase pHluor 6.8 (no result: HSV augment) | V-ATPase pH SP inactive
O=c1[nH]c(CN2CCc3ccccc3C2)nc2ccccc12	none
COc1ccc(OC)c(CNC(=O)C2CCN(S(C)(=O)=O)CC2)c1	V-ATPase pHluor 11 | V-ATPase pH SP inactive

Compound activity as filed in PubChem.
